Source: PubChem (several laboratories)
Rows were chosen to be rich in hits. Some 12% of all compounds tested hit in one or more screens of this group.
Lmaj promast – Leishmania major promastigote growth inhibition; Leishmania major promastigotes, resazurin fluorescence viability; inhibition, % at 10 µM; actives 9% (n = 200,000); in the data active = inhibition above about 50%;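 also: promastigotes grown with compound for 44 hours at 28 °C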
WT yeast gro inh – growth inhibition of WT yeast, mitochondrial fusion screen; mitochondrial fusion phenotypic screen, WT strain; inhibition, % at 10 µM; actives 2.1% (n = 190,000); in the data active = inhibition above about 58%; tested in S. cerevisiae
Ins promoter up – MIN6 insulin promoter up-regulation; MIN6 insulin promoter-GFP reporter, high-content imaging; stronger effect = higher value; AID 1625; actives 0.3% (n = 190,000); z-score at 5 µM;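 active = z-score above 3 at 5 µM with at least 500 cells counted in the well; inconclusive = wells under 500 cells, flagged as cytotoxic or low count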
Cl transport mod – modulates chloride dependent transport by human KCC2; B-score of Tl+ flux slope (higher = more flux/activation; lower = inhibition) at 10 µM; actives 2.2% (n = 190,000); AID 1456; KCC2 cells, thallium flux FluoZin-2 fluorescence;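 active = thallium flux slope and its plate-corrected score both differing from the plate sample mean at a set confidence after two filtering rounds, in either direction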;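 also: slope of fluorescence scaled to starting intensity during 10 to 20 s after thallium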
Target sequence (Q9H2X9 whole entry, looked up): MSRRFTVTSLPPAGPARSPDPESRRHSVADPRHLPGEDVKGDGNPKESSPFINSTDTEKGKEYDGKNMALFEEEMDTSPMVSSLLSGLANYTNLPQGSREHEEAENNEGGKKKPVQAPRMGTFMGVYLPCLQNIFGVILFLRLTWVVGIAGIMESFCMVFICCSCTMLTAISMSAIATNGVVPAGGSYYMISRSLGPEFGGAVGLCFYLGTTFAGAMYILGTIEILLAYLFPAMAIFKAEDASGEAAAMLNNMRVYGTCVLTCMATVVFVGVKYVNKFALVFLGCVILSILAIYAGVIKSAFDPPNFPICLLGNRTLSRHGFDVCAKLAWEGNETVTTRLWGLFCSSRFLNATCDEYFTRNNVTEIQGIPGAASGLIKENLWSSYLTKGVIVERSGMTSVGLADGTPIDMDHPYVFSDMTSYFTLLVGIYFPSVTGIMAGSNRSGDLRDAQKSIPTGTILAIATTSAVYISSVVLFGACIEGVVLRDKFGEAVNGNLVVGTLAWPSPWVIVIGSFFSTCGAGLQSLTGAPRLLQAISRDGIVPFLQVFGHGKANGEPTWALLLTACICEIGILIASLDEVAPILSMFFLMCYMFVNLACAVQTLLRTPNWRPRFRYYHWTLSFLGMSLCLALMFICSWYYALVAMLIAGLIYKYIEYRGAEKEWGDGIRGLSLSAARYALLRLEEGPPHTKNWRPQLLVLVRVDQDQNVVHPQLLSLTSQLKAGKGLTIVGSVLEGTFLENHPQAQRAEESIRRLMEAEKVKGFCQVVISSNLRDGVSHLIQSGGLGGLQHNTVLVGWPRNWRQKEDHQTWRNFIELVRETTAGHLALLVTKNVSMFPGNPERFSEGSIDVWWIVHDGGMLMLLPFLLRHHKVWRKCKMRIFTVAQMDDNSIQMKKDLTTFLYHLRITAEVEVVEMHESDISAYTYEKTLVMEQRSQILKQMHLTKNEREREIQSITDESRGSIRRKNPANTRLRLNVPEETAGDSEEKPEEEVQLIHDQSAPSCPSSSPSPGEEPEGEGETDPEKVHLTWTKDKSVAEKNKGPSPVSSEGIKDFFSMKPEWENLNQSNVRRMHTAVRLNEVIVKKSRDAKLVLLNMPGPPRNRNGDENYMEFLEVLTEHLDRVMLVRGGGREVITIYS
Insulin prom inh – TRM-6 insulin promoter activity inhibition; TRM-6 cells (human fetal islet line), insulin promoter-eGFP reporter, imaging; reporter expression induced with tamoxifen; inhibition, % at 2 µM; actives 0.9% (n = 130,000);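 active = inhibition above the mean plus 3 SD, with well images judged a real hit on visual review, cut at about 60% in these data, passing the limit was not always enough; inconclusive = inhibition over the cutoff but images rejected on review; inactive = inhibition not above the cutoff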
ROMK primary – modulators of human ROMK potassium channel | P48048 | Tet-inducible ROMK, thallium flux fluorescence; actives lie on both sides | B-score at 10 µM | actives 2% (n = 130,000);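 active = signal ratio slope over the read window, or its plate-corrected B-score, at least 3 SD from the plate mean, either direction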;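 also: B-score of the F/F0 ratio slope over 7 to 12 s after thallium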
* = called active by the depositor.

How did CCN(CC)S(=O)(=O)c1ccc(N2CCN(c3cccc(OC)c3)CC2)c([N+](=O)[O-])c1 do in these assays?
Lmaj promast: 100.1*; WT yeast gro inh: -17.4; Ins promoter up: -0.27; Cl transport mod: 0.797; Insulin prom inh: -30.8; ROMK primary: 0.385

Results for CCCn1c(NCc2ccc(C)o2)nc2ccccc21 ?
Lmaj promast: 22.7; WT yeast gro inh: 13.4; Ins promoter up: -1.2; Cl transport mod: -0.0569; Insulin prom inh: 40.0

What do the screens show for `CCOc1ccc(NC(=S)N=Nc2c(O)[nH]c3ccccc23)cc1`?
Lmaj promast: 97.8*; WT yeast gro inh: 25.8; Ins promoter up: -0.24; Cl transport mod: 4.38*; ROMK primary: 1.21*

What do the screens show for `COC(=O)c1ccc(CN2CCN(Cc3ccc(C(=O)OC)o3)CC2)o1`?
Lmaj promast: 1.6; WT yeast gro inh: 4.4; Ins promoter up: 0.81; Insulin prom inh: 5.9; ROMK primary: 1.04

What do the screens show for `CN1CCN(C(=O)/C(=C\c2cccc([N+](=O)[O-])c2)NC(=O)c2cccs2)CC1`?
Lmaj promast: -5.1; WT yeast gro inh: -8.9; Ins promoter up: 0.07; Cl transport mod: 0.687; ROMK primary: -0.0288

How did COc1ccc(-c2c(C)oc3c(CN4CCN(CCO)CC4)c(O)ccc3c2=O)cc1OC do in these assays?
Lmaj promast: 99.3*; WT yeast gro inh: -0.5; Ins promoter up: 0.43; Cl transport mod: -0.215; Insulin prom inh: -2.8; ROMK primary: 0.168

How did COCCNC(=O)CN1CCC(NC(=O)C(C)(C)C)CC1 do in these assays?
Lmaj promast: -6.4; WT yeast gro inh: 0.7; Ins promoter up: 0.33; Cl transport mod: 0.834; ROMK primary: 1.07

How did CCCCN(C)Cc1c(C)[nH]c2c(Cl)cccc2c1=O do in these assays?
Lmaj promast: 100.3*; WT yeast gro inh: 5.2; Ins promoter up: 0.72; Cl transport mod: 1.17; Insulin prom inh: 62.5; ROMK primary: 0.00597

How did CCC(C(=O)O)N1C(=O)/C(=C/C(C)=C/c2ccccc2)SC1=S (stereo not given) do in these assays?
Ins promoter up: -1.31; Cl transport mod: -4.32

How did C=CCNC(=O)COC(=O)c1cc(S(=O)(=O)N2CCCCC2)ccc1Cl do in these assays?
Lmaj promast: -7.6; WT yeast gro inh: -5.9; Ins promoter up: -0.73; Cl transport mod: 0.183; ROMK primary: -0.872

Results for CCCCN(C)S(=O)(=O)c1ccc(C(=O)Nc2nnc(-c3cccs3)o2)cc1 ?
Lmaj promast: 99.3*; WT yeast gro inh: 19.3; Insulin prom inh: -107.1; ROMK primary: 0.851

Results for CCOC(=O)C1CCN(Cc2cnc(Oc3ccc(Cl)cc3C)s2)CC1 ?
Lmaj promast: 90.0*; WT yeast gro inh: 24.3; Insulin prom inh: -13.3

Results for CCCCOC(=O)c1cc(-c2ccc(/C=N/n3cnnc3)o2)ccc1Cl ?
Lmaj promast: 13.1; Cl transport mod: 0.521; Insulin prom inh: 20.0

What do the screens show for `C=CCSc1nc(NC)c2sccc2n1`?
Lmaj promast: 14.0; WT yeast gro inh: 7.7; Ins promoter up: -0.75; Cl transport mod: -0.648; Insulin prom inh: 80.0*

Results for Cc1cc(Cl)ccc1NC(=O)CN1CCC(C(O)(c2ccccc2)c2ccccc2)CC1 ?
Lmaj promast: 15.8; WT yeast gro inh: 56.1; Ins promoter up: -1.32; Cl transport mod: 1.15; Insulin prom inh: -12.5; ROMK primary: 1.63

How did CC(CS(=O)(=O)c1ccc2ccccc2c1)N1CCN(C2CCCCC2)CC1 (stereo not given) do in these assays?
Lmaj promast: 82.5*; Cl transport mod: 0.194; Insulin prom inh: 0.0; ROMK primary: -0.249

What do the screens show for `CN=C1SC(CC(=O)Nc2c(C)cccc2C)C(=O)N1/N=C/c1cccs1` (stereo not given)?
Lmaj promast: 54.6*; WT yeast gro inh: 5.3; Ins promoter up: 0.18; Cl transport mod: 1.04; Insulin prom inh: -32.0

What do the screens show for `Clc1ccc(CN(Cc2ccc(Cl)cc2)c2nn[nH]n2)cc1`?
Lmaj promast: -7.1; WT yeast gro inh: -15.2; Ins promoter up: 1.19; Cl transport mod: -5.9*; Insulin prom inh: -18.2; ROMK primary: 0.319

What do the screens show for `CCOC(=O)CNC(c1ccccc1)c1cc(Br)ccc1NC(=O)OCC` (stereo not given)?
Lmaj promast: 53.9*; WT yeast gro inh: 15.5; Cl transport mod: -1.72; Insulin prom inh: -52.2

Results for CC(C)Sc1n[nH]c(=O)n1-c1cccc(C(F)(F)F)c1 ?
Cl transport mod: 0.0557

Results for COCc1cc(C)nc2sc3c(=O)oc(C)nc3c12 ?
Lmaj promast: -0.7; WT yeast gro inh: 5.2; Ins promoter up: 0.38; Cl transport mod: -1.04; Insulin prom inh: 18.2

What do the screens show for `COC(=O)c1ccccc1NC(=O)C1CCCN(S(=O)(=O)c2ccc(OC)cc2)C1` (stereo not given)?
Lmaj promast: 2.3; WT yeast gro inh: 7.2; Ins promoter up: -0.22; Cl transport mod: 0.678; Insulin prom inh: 12.5; ROMK primary: -1.86

Results for O=C(Nc1ccc2c(c1)OCO2)C(c1ccccc1)N1CCN(C(=O)c2ccco2)CC1 (stereo not given) ?
Lmaj promast: 2.4; WT yeast gro inh: 2.1; Ins promoter up: 0.35; Cl transport mod: 0.372; Insulin prom inh: -18.8; ROMK primary: 0.165

Results for Cc1sc2c(c1C)c(=O)n(-c1cccc(C(F)(F)F)c1)c(=O)n2CC(=O)NCc1ccco1 ?
Lmaj promast: -5.6; WT yeast gro inh: -3.1; Insulin prom inh: 68.8*; ROMK primary: 1.44

How did COc1ccc(NC(=S)N(CCN(C)C)C(C)c2ccco2)cc1 (stereo not given) do in these assays?
Lmaj promast: 51.3*; WT yeast gro inh: -15.6; Ins promoter up: 0.07; Cl transport mod: -0.46; Insulin prom inh: 0.0; ROMK primary: 0.282

What do the screens show for `CCCCN(CC)Cc1ccc(CNC(=O)Nc2ccc(Cl)cc2)o1`?
Lmaj promast: 98.0*; WT yeast gro inh: -4.5; Ins promoter up: 0; Cl transport mod: -0.00412; ROMK primary: -2.48

What do the screens show for `Cn1cc(-c2ccccc2C(N)=O)c(=O)c2cc(Cl)ccc21`?
Lmaj promast: 72.6*; WT yeast gro inh: -0.4; Ins promoter up: -0.33; Cl transport mod: 0.228; Insulin prom inh: -66.7; ROMK primary: -0.0413

Results for CCC1(C)Cc2c(sc3nnn(Cc4ccccc4Cl)c(=O)c23)CO1 (stereo not given) ?
Lmaj promast: 2.6; WT yeast gro inh: 16.1; Ins promoter up: -0.33; Insulin prom inh: 36.7

What do the screens show for `Cc1ccc(NC(=O)C2CC(=O)N/C(=N/N=C/c3ccco3)S2)cc1` (stereo not given)?
Lmaj promast: 58.5*; WT yeast gro inh: -13.5; Ins promoter up: -0.13; Cl transport mod: -0.764

How did COc1ccc(OCC(=O)C2CC2)c(C#N)c1 do in these assays?
Ins promoter up: -0.72; Cl transport mod: 0.0431; ROMK primary: -0.757

Results for COCC(C)NC(=O)NC1(C(F)(F)F)Oc2ccc(Cl)cc2O1 (stereo not given) ?
Lmaj promast: 18.0; WT yeast gro inh: 7.8; Ins promoter up: 0.34; Insulin prom inh: 71.4*; ROMK primary: -0.745
